Sampled rows, rich in hits. Any-hit rate of the full collection: about 11%.
G9a inh = inhibitors of human histone lysine methyltransferase G9a; Q96KQ7; G9a H3K9 monomethylation, AlphaScreen, 2 h; AID 504332; 8.8% of 350,000 active; Potency, µM (titrated, usually from 102 µM), inactives show at the highest dose activity, negative = inhibition, most hits filed as inhibitors; further: potency means the concentration at half of the fitted maximal effect; on the % scale 0 is the no-effect control and ±100 the full control effect; nearly all actives have a fitted effect of over 75% in size
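AlphaScreen read-out: biotin-H3K9 peptide (500 nM) methylation by 20 nM enzyme with 20 uM SAM, 2 h at room temperature after 15 min compound preincubation; anti-monomethyl H3K9 antibody plus donor/acceptor beads, 10 min dark.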
JMJD2A Tudor = blocks the human JMJD2A Tudor domain; Potency, µM (series often up to 114 µM), for inactives: at the top dose activity change, negative = inhibition, usual class: inhibitors; 4.4% of 390,000 active; AlphaScreen JMJD2A-Tudor / H3K4me3 peptide binding; AID 504339; further: potency means the concentration at half of the fitted maximal effect; on the % scale 0 is the no-effect control and ±100 the full control effect; nearly all actives have a fitted effect of over 50% in size
Target sequence (O75164 whole entry, looked up, the tested form may be a part): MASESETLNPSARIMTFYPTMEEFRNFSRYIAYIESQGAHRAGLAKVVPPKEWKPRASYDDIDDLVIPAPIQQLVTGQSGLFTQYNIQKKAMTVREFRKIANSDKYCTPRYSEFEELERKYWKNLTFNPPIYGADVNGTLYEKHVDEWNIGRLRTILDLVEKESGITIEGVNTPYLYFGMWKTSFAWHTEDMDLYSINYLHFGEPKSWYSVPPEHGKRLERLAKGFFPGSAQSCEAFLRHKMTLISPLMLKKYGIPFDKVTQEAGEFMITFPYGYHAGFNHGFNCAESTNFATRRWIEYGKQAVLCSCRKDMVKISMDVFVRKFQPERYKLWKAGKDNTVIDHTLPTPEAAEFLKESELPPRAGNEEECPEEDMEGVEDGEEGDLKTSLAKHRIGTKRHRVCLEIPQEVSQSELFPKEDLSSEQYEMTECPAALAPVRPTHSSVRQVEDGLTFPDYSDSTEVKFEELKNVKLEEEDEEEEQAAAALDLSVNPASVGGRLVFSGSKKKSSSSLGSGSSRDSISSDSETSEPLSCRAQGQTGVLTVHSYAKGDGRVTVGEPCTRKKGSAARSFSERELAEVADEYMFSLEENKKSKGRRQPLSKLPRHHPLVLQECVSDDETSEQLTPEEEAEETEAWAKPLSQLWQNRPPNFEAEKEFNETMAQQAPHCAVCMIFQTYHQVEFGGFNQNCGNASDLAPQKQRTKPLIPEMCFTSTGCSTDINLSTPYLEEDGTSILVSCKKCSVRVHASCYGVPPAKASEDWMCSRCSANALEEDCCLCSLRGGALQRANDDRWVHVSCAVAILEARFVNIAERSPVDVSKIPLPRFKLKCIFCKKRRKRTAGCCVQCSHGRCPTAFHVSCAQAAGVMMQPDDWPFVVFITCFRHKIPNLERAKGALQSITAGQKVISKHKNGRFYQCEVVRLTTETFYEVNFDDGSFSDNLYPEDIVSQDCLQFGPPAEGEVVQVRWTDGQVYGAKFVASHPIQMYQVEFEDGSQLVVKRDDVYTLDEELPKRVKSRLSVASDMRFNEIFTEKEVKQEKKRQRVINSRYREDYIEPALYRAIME
PI5P4K alpha inh = PI5P4K alpha (human) kinase inhibition; P48426; PI5P4Kalpha enzyme, ADP-Glo luminescence, 60 min; active compounds read low; max response, %; 1.2% of 330,000 active; active means max response of -50% or lower; inconclusive means between -30% and -50%; inactive means -30% or higher; further: value at the top dose of about 77 µM; on the % scale 0 is the no-effect control and ±100 the full control effect
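ADP-Glo luminescence end-point read after a 60 min room-temperature kinase reaction of PI5P4Kalpha plus substrate, initiated with ATP at 5 microM final. Buffer: 0.038 M HEPES pH 7.4, EGTA, 0.1% CHAPS, 5% DMSO.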
L3MBTL1 block = L3MBTL1 (human) inhibition | 0.66% of 230,000 active | Potency, µM (titrated, usually from 57.1 µM), inactives show at the highest dose activity, negative = inhibition, actives largely listed as inhibitors | AlphaScreen L3MBTL1–H3K9me1 peptide binding | Q9Y468; further: potency means the concentration at half of the fitted maximal effect; on the % scale 0 is the no-effect control and ±100 the full control effect; nearly all actives have a fitted effect of over 60% in size
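First, the protein-peptide complex forms for 30 min at room temperature (L3MBTL1 50 nM, biotinylated H3K9me1 peptide 75 nM). Next, compounds are pin-transferred and incubated 30 min. Finally, AlphaScreen beads are added and read after 30 min.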
BAZ2B block = blocks human BAZ2B. AlphaScreen BAZ2B-H3K14Ac peptide displacement. AID 504333. Q9UIF8. Potency, µM (highest dose often 114 µM), for the others: at the top dose activity change, negative = inhibition, most hits filed as inhibitors. 4.4% of 360,000 active; further: potency means the concentration at half of the fitted maximal effect; on the % scale 0 is the no-effect control and ±100 the full control effect; nearly all actives have a fitted effect of over 60% in size
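AlphaScreen displacement of biotin-H3(5-23)K14Ac peptide (50 nM final) from BAZ2B (50 nM final) in PBS pH 7.4, 0.01% Tween-20; complex preformed 30 min RT, then compounds (top 110 uM) 30 min RT, beads 20 min dark.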
HP1b binding inh = blocks HP1-beta chromodomain binding to methylated histone tails; 0.56% of 390,000 active; Potency, µM (doses to about 114 µM), inactives show at the top dose activity change, negative = inhibition, hits mostly inhibitors; P83916; AlphaScreen HP1-beta / biotin-H3K9me3 peptide binding; AID 540317; further: potency means the concentration at half of the fitted maximal effect; nearly all actives have a fitted effect of over 70% in size
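Compound inhibition of the preformed complex between 50 nM HP1-beta and 50 nM biotinylated H3K9me3 peptide was read by AlphaScreen. Buffer was PBS pH 7.4 with 0.01% Tween-20. Incubations ran 30 min at room temperature, with 10 ug/mL donor/acceptor beads.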
* hit, by the source's call; [ ] = remark or other dose. Unless noted, the call rests on the fitted dose curve; in most records, active means well fitted inhibition curve with a large enough effect; inconclusive means small, poorly fitted or top-dose-only effect; inactive means no such curve, though single readings can be large or run the other way.

Cc1ccc(OCC(=O)Nc2c(Cl)ccc3nsnc23)cc1C was read as G9a inh 4%[59 µM], JMJD2A Tudor -9%, BAZ2B block -11% and HP1b binding inh 10%.
For Cc1cc(-c2n[nH]c(=S)n2/N=C/C=C/c2ccccc2)n[nH]1 the results were G9a inh 1.4µM*, JMJD2A Tudor 10µM*, PI5P4K alpha inh -14, L3MBTL1 block -10%, BAZ2B block inconclusive and HP1b binding inh inconclusive.
CCCn1c(N)c(N(CCOC)C(=O)c2ccc(N(C)S(=O)(=O)c3ccc(C)cc3)cc2)c(=O)[nH]c1=O was read as G9a inh 1µM*, JMJD2A Tudor -9%, PI5P4K alpha inh 6, L3MBTL1 block -10%, BAZ2B block inconclusive and HP1b binding inh 5%.
`O=C(CCCCCCCC(=O)NNC(=O)Nc1ccccc1)NNC(=O)Nc1ccccc1` gave G9a inh -48%[59 µM], JMJD2A Tudor 79µM*, PI5P4K alpha inh -6, L3MBTL1 block -10%, BAZ2B block 79µM* and HP1b binding inh 4%.
`COc1ccc(-c2noc(CSc3nc(-c4ccccc4)cc(=O)[nH]3)n2)cc1` gave G9a inh 40µM*, JMJD2A Tudor -18%, BAZ2B block 26% and HP1b binding inh 37%.
`CC(C)(C)NC(=O)C(c1ccncc1)N(C(=O)Cn1nnc(-c2ccc(F)cc2)n1)c1ccc(F)cc1` (centres undefined) gave G9a inh 3%[12.7 µM], JMJD2A Tudor -11%, PI5P4K alpha inh 2, L3MBTL1 block 7%, BAZ2B block -4% and HP1b binding inh 19%.
For CCOC(=O)C1CCCN(C2=NC(=O)/C(=C/c3ccc(OC)cc3OC)S2)C1 (centres undefined) the results were G9a inh 25µM*, JMJD2A Tudor -36%, PI5P4K alpha inh -79*, BAZ2B block -27% and HP1b binding inh -20%.
Screening Cc1c(C(=O)NCc2ccc(F)cc2)oc2ccc(S(=O)(=O)N3CCCCC3)cc12 returned G9a inh -21%[59 µM], JMJD2A Tudor -20%, BAZ2B block 1% and HP1b binding inh 34%.
Screening COc1cc(/C=C2\C=CC(=O)O2)cc(OC)c1 returned G9a inh 2%, JMJD2A Tudor -11%, PI5P4K alpha inh -15, BAZ2B block -2% and HP1b binding inh 19%.
Screening CSC1=C(C#N)C2(CCCCC2)C(C(=O)Nc2ccccc2)=C(C)N1 returned JMJD2A Tudor -27%, PI5P4K alpha inh 3 and HP1b binding inh 18%.
CC(C)[C@@H](N)C(=O)N/N=C/c1ccc2nccnc2c1 was read as G9a inh 5.6µM*, JMJD2A Tudor -6%, PI5P4K alpha inh -4, BAZ2B block inconclusive and HP1b binding inh 33%.
`CSc1nc(-c2ccccc2)c(C#N)c(=O)[nH]1` gave G9a inh -33%, JMJD2A Tudor 4%[11.4 µM], PI5P4K alpha inh -20, BAZ2B block -13% and HP1b binding inh -18%.
Screening CC/C(=N\Nc1ccnc2cc(Cl)ccc12)c1ccc(O)cc1 returned G9a inh 28µM*, JMJD2A Tudor inconclusive, PI5P4K alpha inh 7, BAZ2B block inconclusive and HP1b binding inh -34%.
For CN1CCN(S(=O)(=O)c2cccc(C(=O)Nc3cc(Cl)ccc3N3CCOCC3)c2)CC1 the results were G9a inh 16µM*, JMJD2A Tudor -13%, PI5P4K alpha inh 9, L3MBTL1 block 3%, BAZ2B block -3% and HP1b binding inh 15%.
`O=c1[nH]c(CN2CCOCC2)nc2ccccc12` gave G9a inh 0%, JMJD2A Tudor 1%, PI5P4K alpha inh 4, L3MBTL1 block 10% and HP1b binding inh 19%.
O=C(OCC(=O)c1ccc(Cl)s1)c1cnccn1 was read as G9a inh 35µM*, JMJD2A Tudor -29%, PI5P4K alpha inh -52*, BAZ2B block inconclusive and HP1b binding inh 0%.
O=C1CC(c2nnc(Cc3ccc(F)cc3Cl)o2)CN1c1ccccc1 (centres undefined) was read as G9a inh -22%[59 µM], JMJD2A Tudor -17%, BAZ2B block -11% and HP1b binding inh 15%.
